High-throughput results deposited in PubChem BioAssay by National Center for Advancing Translational Sciences (NCATS).
PLK1 PBD inh = qHTS for Inhibitors of PLK1-PDB (polo-like kinase 1 - polo-box domain): Primary Screen; Serine/threonine-protein kinase PLK1 (Homo sapiens), P53350; Plk1 PBD binding of FITC phosphopeptide, fluorescence polarization; Potency, µM, for inactives: max response, negative = inhibition, actives largely listed as inhibitors; 2.8% of 360,000 active; note: potency is the fitted concentration of half-maximal effect; series mostly up to about 57 µM; % is set by controls: 0 for no effect and ±100 for the full control effect; nearly all actives have a fitted effect of over 65% in size
Target sequence (P53350 whole entry, looked up, the tested form may be a part): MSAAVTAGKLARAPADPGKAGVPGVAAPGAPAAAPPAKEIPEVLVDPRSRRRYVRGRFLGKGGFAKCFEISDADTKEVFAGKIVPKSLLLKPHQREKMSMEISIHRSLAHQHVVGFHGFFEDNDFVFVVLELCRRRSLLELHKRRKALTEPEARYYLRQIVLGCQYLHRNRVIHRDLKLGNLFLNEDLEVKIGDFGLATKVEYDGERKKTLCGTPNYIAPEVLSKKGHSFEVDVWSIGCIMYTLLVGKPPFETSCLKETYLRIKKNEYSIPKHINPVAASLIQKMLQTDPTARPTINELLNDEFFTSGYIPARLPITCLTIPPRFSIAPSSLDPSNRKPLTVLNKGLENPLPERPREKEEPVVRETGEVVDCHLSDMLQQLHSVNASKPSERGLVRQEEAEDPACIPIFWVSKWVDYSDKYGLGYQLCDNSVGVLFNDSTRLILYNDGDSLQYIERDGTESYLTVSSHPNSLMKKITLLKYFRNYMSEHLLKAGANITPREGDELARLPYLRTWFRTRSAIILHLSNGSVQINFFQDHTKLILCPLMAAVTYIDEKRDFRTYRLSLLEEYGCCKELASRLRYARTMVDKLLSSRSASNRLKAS
WRN helicase inh = qHTS for Inhibitors of WRN Helicase. Potency, µM (highest dose often 114 µM), inactives show at the top dose activity change, negative = inhibition, hits mostly inhibitors. 0.46% of 360,000 active. WRN helicase unwinding, fluorescent forked duplex, kinetic; note: potency is the fitted concentration of half-maximal effect; % is set by controls: 0 for no effect and ±100 for the full control effect; nearly all actives have a fitted effect of over 55% in size
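Kinetic fluorescence helicase assay: unwinding of a quenched forked DNA duplex (100 nM final) with 2 mM ATP final raises red fluorescence (525/598 nm). Compounds sat 15 min at room temperature with 20 nM WRN beforehand.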
PI5P4K alpha inh = qHTS for Inhibitors of phosphatidylinositol 5-phosphate 4-kinase (PI5P4K); PI5P4Kalpha enzyme, ADP-Glo luminescence, 60 min; hits give low values; max response, %; 1.2% of 330,000 active; AID 652105, 2013; Phosphatidylinositol 5-phosphate 4-kinase type-2 alpha (Homo sapiens), P48426; active = max response of -50% or lower; inconclusive = between -30% and -50%; inactive = -30% or higher; note: value at the top dose of about 77 µM; % is set by controls: 0 for no effect and ±100 for the full control effect
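Compounds were pin-transferred onto PI5P4Kalpha and substrate in HEPES pH 7.4 buffer with EGTA, CHAPS and 5% DMSO. ATP (5 microM final) started the reaction, which ran 60 minutes at room temperature before ADP-Glo detection.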
FEN1 inhibitor = qHTS Assay for the Inhibitors of Human Flap endonuclease 1 (FEN1); Recombinant FEN1 flap cleavage, fluorescence, 15 min; 0.35% of 390,000 active; Potency, µM (top dose mostly 114 µM), for the others: top-dose activity change, negative = inhibition, hits mostly inhibitors; P39748; AID 588795, 2011; note: potency is the fitted concentration of half-maximal effect; % is set by controls: 0 for no effect and ±100 for the full control effect; nearly all actives have a fitted effect of over 65% in size
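Reaction started by adding substrate (50 nM final) to 10 nM enzyme after 15 min room-temperature compound preincubation. Reads at 0 and 15 min, with data normalized and fitted to a four-parameter Hill equation.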
VDR inhibitor = Inhibitors of the vitamin D receptor (VDR): qHTS; Potency, µM, inactives show max response, negative = inhibition, hits mostly inhibitors; 0.93% of 400,000 active; VDR-SRC2-3 peptide fluorescence polarization, 2 h; AID 504847, 2011; Vitamin D3 receptor (Homo sapiens), P11473; note: potency is the fitted concentration of half-maximal effect; % is set by controls: 0 for no effect and ±100 for the full control effect
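Signal is fluorescence polarization, reporting how far test compounds block the interaction of VDR with the SRC2-3 coregulator peptide after a 2 h room-temperature incubation.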
TCR act = Activators of T cell receptors: qHTS campaign; primary human leukocytes, anti-CD3, IL-2 HTRF, 48 h; 330,000 tested, under 10 active; Potency, µM (titrated, usually from 9.22 µM), without a hit: at the top dose activation of IL-2 secretion, usual class: activators; note: % of control where 0% means no effect
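Compounds are tested in HTS on primary human leukocytes co-incubated with a-CD3 beads for 48 hr. IL-2 output is measured by time-resolved FRET.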
The depositor's hits bear a star; ? = inconclusive; nt = no result given; ! = a repeat was not active; [ ] = dose if it differs, or a comment. Only some compounds are listed: those with a hit (about 3.7% of all), similar ones and a draw of the others. Unless noted, calls come from the whole dose curve; as a rule, active = well fitted curve in the direction sought with a large enough effect; inconclusive = small, poorly fitted or top-dose-only effect, or another doubt; inactive = no such curve, though single readings can be large; an effect the other way counts as inactive or inconclusive.

SMILES	PLK1 PBD inh	WRN helicase inh	PI5P4K alpha inh	FEN1 inhibitor	VDR inhibitor	TCR act
O=C(CCCN1C(=O)/C(=C/c2ccccc2Cl)SC1=S)NCCCN1CCOCC1	-25%	89µM*	6	-7%	-4%	4%
Cc1ccc(C(=O)c2ccc(C)cc2)cc1	4%	-3%[57.1 µM]	-5	-2%	21%	-3%
COc1ccc(C2CC(=O)c3ccccc3O2)cc1 (configuration not stated)	?	-3%	-8	-1%	-25%	5%
COc1ccc(-c2nc3c(c(SCC(=O)Nc4ccccc4OC)n2)Cc2cccc(C)c2O3)cc1	nt	nt	nt	21%	-8%	nt
COC(=O)c1scc(S(C)(=O)=O)c1-n1cccc1	30µM*	-15%	-11	9%	-13%	5%
CCOC(=O)c1cc(-c2ccc(C)cc2)n(CCC(=O)Nc2cc(Cl)ccc2C)c1C	nt	nt	nt	1%	-1%	nt
CCc1ccc(OCCCSc2nc(-c3ccc(C(C)(C)C)cc3)nc3cc(=O)[nH]n23)cc1	nt	nt	nt	?	8%	nt
CN(C)c1ccc(N=Cc2ccncc2)cc1	nt	nt	nt	-3%	nt	nt
O=C(Cn1cnc2sc(-c3ccccc3)cc2c1=O)NCc1ccco1	2.7µM*	56µM*	-83*	?	?	1%
CC(=O)c1cc(NC(=O)c2ccccc2)c(=O)oc1C	?	-20%	-3	-27%	-5%	3%
Cc1cc(NC(=O)CSc2nnnn2Cc2ccccc2)no1	21µM*	2%	1	5%	-13%	7%[46.1 µM]
O=C(COc1ccccc1)N(Cc1cccc(F)c1)C1CCS(=O)(=O)C1 (configuration not stated)	-11%	5%	2	14%	3%	-5%
CC(=O)Oc1ccc(C(=O)[C@H]2[C@H]3C(=O)N(c4cccc5ccccc45)C(=O)[C@H]3[C@@H]3C=CC=NN32)cc1	42µM*	-16%	-27	12%	-13%	0%[46.1 µM]
Cc1oc(=O)c(NC(=O)c2ccc(Cl)cc2)cc1C(=O)c1ccccc1	-13%	?	-19	-9%	25µM*	3%
COc1ccc(C(=O)C[n+]2cn(C(F)F)c3ccccc32)c(F)c1	13µM*	?	?	-6%	?	-4%
CCCCOc1ccc(C(=O)NCC(=O)OC2CCOC2=O)cc1 (configuration not stated)	?	7%	-11	-1%	-11%	7%
CC(=O)c1ccc(CCCCCCCCCC(=O)O)s1	-11%	-14%	0	0%	5%	2%
O=C1N=C(N2C=CC(=C3C=CNC=C3)C=C2)/C(=C/N=NC(=O)c2ccccc2O)S1	-30%	-31%	-61*	?	4%	0%
O=C(C(=O)N1CCN(c2ccccc2F)CC1)c1cn(CC(=O)N2CCOCC2)c2ccccc12	24µM*	5%	-9	6%	?	-3%
Cc1ccc(NC(=O)CSc2nnc3ccc4ccccc4n23)cc1	nt	nt	nt	-2%	-4%	nt
C#CCNC(=O)C1=C[C@H](c2ccc(C#C)cc2)C[C@H](OCc2ccc(CO)cc2)O1	-25%	-12%	-59*	0%	-6%	-2%
Cc1cccc(N(C(=O)CNC(=O)c2ccco2)C(C(=O)NC2CCCC2)c2ccncc2)c1 (configuration not stated)	-5%	-14%	-7	7%	8%	-7%[46.1 µM]
Cc1ccc(OCC(=O)Nc2ccc3nc(SCC(=O)N4CCCC4)sc3c2)cc1	nt	nt	nt	2%	5%	nt
O=C(NCc1ccccn1)C1(C(F)(F)F)C/C(=C\Cc2ccccc2)CCCO1 (configuration not stated)	nt	nt	nt	-15%	-2%	nt
CCn1c(SCC(=O)N(C)C)nc2cc(S(=O)(=O)N3CCOCC3)ccc21	-3%	-1%	-5	6%	2%	-5%
SMILES	PLK1 PBD inh	WRN helicase inh	PI5P4K alpha inh	FEN1 inhibitor	VDR inhibitor	TCR act
O=C(CSc1nnc(-c2ccco2)c(-c2ccco2)n1)Nc1ccccc1	19µM*	35µM*	-84*	?	?	1%
CCC(=S)/C=C1\Sc2ccccc2N1CCCS(=O)(=O)O	?	-10%	-13	-5%	71µM*	-4%
CO/N=C(\C(=O)N[C@@H]1C(=O)N2C(C(=O)[O-])=C(C[n+]3cccc4c3CCC4)CS[C@H]12)c1csc(N)n1	nt	nt	nt	nt	28µM*	nt
COC(=O)C1=C(C(=O)OC)SC2(S1)C(C(=O)OC)=C(C(=O)OC)SC1=C2c2cc(C)ccc2NC1(C)C	3.4µM*	?	?	-8%	?	0%
COc1ccc(CCNc2nc3cc(OC)c(OC)cc3c3nc(-c4cccnc4)nn23)cc1OC	nt	nt	nt	-7%	3%	nt
COc1ccc(NS(=O)(=O)c2ccc(-c3cnc(C4CC4)o3)cc2)cc1Cl	nt	nt	nt	-1%	15%	nt
CNc1ccccc1C(C)(C)c1cc(-c2cc(C)cc(C)c2)no1	-3%	-30%	22	-11%	-22%	0%[46.1 µM]
CC(=O)NC1C(=O)N(CCN2CCOCC2)c2ccc(F)cc21 (configuration not stated)	-12%	-2%[11.6 µM]	6	50µM*	?	1%
C=C1C(=O)C23C(O)C1CCC2C12CCCC(C)(COC(C)=O)C1C(O)C3(O)OC2 (configuration not stated)	15µM*	18µM*	-8	-15%	25µM*	2%
O=c1cc(-c2ccccc2Cl)oc2ccc([N+](=O)[O-])c(O)c12	?	-5%	-7	-16%	-9%	-6%
Cc1c2oc3c(C)ccc(C(=O)N[C@@H]4C(=O)N[C@H](C(C)C)C(=O)N5CCC[C@H]5C(=O)N(C)CC(=O)N(C)[C@@H](C(C)C)C(=O)O[C@@H]4C)c3nc-2c(C(=O)N[C@@H]2C(=O)N[C@H](C(C)C)C(=O)N3CCC[C@H]3C(=O)N(C)CC(=O)N(C)[C@@H](C(C)C)C(=O)O[C@@H]2C)c(N)c1=O	nt	nt	nt	nt	45µM*!	nt
Cc1ccc(CNC(=O)CCCn2c(=O)c3ccccc3n(CC(=O)Nc3ccc(C)c(C)c3)c2=O)cc1	nt	nt	nt	-2%	9%	nt
C#CCOCCOCCOCCNc1nc(N2CCN(C(=O)CCCCCCCCCCNC(=O)[C@@H](CCSC)n3cc(CCO)nn3)CC2)nc(N2CCN(C(=O)CCCCCCCCCCNC(=O)[C@H](CCCN=C(N)N)n3cc(C[C@@H](C)CC)nn3)CC2)n1	15%	50µM*	-79*	20µM*	95%	-4%
COC(=O)c1nc(NC(=O)C(C)C)n[nH]1	21µM*	3%[57.1 µM]	nt	2%	7%	-3%
Cc1ccc(S(=O)(=O)n2cccc2/C=C/[N+](=O)[O-])cc1	7.5µM*	-16%	-22	nt	nt	nt
CCc1ccccc1NC(=O)Nc1nnc(N(CC)c2ccccc2)s1	nt	nt	nt	-10%	10%	nt
CC(=O)Nc1ccc(OCCOc2ccc(/C=C3/C(=N)N4C=CSC4=NC3=O)cc2)cc1	3.4µM*	4%	?	-2%	?	0%
C#CCOCCOCCOCCNc1nc(N2CCN(C(=O)CCCCCCCCCCNC(=O)[C@H](CCCCN)n3cc(CCO)nn3)CC2)nc(N2CCN(C(=O)CCCCCCCCCCNC(=O)[C@H](CCCCN)n3cc(C[C@@H](C)CC)nn3)CC2)n1	-22%	50µM*	-62*	28µM*	27%	3%
CCCCc1nc2cc(C(=O)N3CCCCC3C(=O)OC)ccc2o1 (configuration not stated)	27µM*	9%	-21	16%	?	-4%
